Results filed as inconclusive are left out. Active and inactive are the calls of the source. How the source made its calls: active means hit-call score of the fitted dose curve at least 0.9, where 1 is the maximum; inconclusive means response in the unintended direction; inactive means score below 0.9.
What follows are compounds tested on Cytochrome P450 3A4 (Homo sapiens) (UniProt P08684) (assay: CLD_CYP3A4_48hr: CellzDirect (CLD) Gene Expression Assay for xenobiotic metabolism (CYP3A4) at 48 hours (AID 2283698)).
Cytochrome P450 3A4 (Homo sapiens), sequence (P08684 whole entry, looked up): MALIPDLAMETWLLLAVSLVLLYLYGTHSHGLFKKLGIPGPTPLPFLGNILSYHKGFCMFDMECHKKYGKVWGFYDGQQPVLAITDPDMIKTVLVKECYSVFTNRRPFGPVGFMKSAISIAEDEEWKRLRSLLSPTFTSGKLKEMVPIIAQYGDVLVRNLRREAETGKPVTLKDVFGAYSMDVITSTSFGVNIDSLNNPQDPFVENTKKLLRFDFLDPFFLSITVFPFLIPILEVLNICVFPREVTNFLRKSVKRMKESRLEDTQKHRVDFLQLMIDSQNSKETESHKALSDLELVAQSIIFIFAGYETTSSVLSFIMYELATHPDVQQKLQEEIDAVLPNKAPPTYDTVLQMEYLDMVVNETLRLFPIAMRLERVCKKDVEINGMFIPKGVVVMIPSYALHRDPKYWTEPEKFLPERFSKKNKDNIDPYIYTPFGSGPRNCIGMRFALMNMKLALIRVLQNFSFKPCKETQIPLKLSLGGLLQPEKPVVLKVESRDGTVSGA
Method: CLD_48hr is a cell-based, multiplexed-readout assay that uses hepatocyte, a human liver primary cell, with measurements taken at 48 hours after chemical dosing in a 96-well plate.CLD_CYP3A4_48hr is one of 16 assay component(s) measured or calculated from the CLD_48hr assay. It is designed to make measurements of mRNA induction, a form of inducible reporter, as detected with chemiluminescence signals by Quantitative Nuclease Protection Assay (qNPA) technology.Data from the assay component CLD_CYP3A4_48hr was analyzed at the endpoint, CLD_CYP3A4_48hr, in the positive analysis fitting direction relative to DMSO as the negative control and baseline of activity. Using a type of inducible reporter, gain-of-signal activity can be used to understand changes in the reporter gene as they relate to the gene CYP3A4. Furthermore, this assay endpoint can be referred to as a primary readout. To generalize the intended target to other relatable targets, this assay endpoint is annotated to the cyp intended target family, where subfamily is xenobiotic metabolism.
Human hepatocyte cultures were treated daily for two consecutive days with fresh dosing solutions containing appropriate concentrations of the 320 ToxCast chemicals (chemical identities were blinded to CellzDirect and other ToxCast collaborators), vehicle control (0.2% DMSO), and positive control inducers as summarized in Table 1. Due to the large number of treatment groups and chemicals examined, the ToxCast chemicals were divided into two groups (spanning two independent cultures of hepatocytes from separate donor preparations (Hu778: ToxCast plates 1 and 2; Hu776: ToxCast plates 3 and 4). Each preparation of human hepatocyte cultures was treated with respective vehicle control, medium only control, set of six positive controls/reference chemicals for the five hepatic receptor pathways, and a subset of eight of the ToxCast chemicals (indoxacarb, pyrithiobac-sodium, norflurazon, cyhalofop-butyl, methomyl, thiram, acetochlor, and propiconazole). These replicate data, coupled with internal replicates designed within the blinded ToxCast chemical library, provided additional data to evaluate interindividual differences between hepatocyte preparations and their potential impact on chemical profiles.Cell morphology and integrity were evaluated using phase-contrast microscopy as an indicator of hepatocyte cell health (Tyson & Green, 1987). Cultures for each treatment group (i.e., media, vehicle [0.2% DMSO], positive control inducers [multiple concentrations], and the ToxCast chemicals [multiple concentrations]) were observed and cell morphology was assessed relative to vehicle control cultures at each harvest time point (0, 6, 24, or 48 h). […] Images were evaluated at the conclusion of the study to assess changes in cell integrity and account for the effects of chemical exposure on uncharacteristic changes in concentration-dependent gene expression profiles. The results from these determinations of apparent cytotoxicity were annotated (yes/no) alongside the corresponding qNPA data for reference.At the conclusion of each treatment period, hepatocyte cultures (96-well) were washed with 1 volume of HBSS, lysed by addition of 25 ul ArrayPlate lysis buffer (HTG, Tucson, AZ), and 70 ul/well of Denaturation Oil, denatured by incubation at 95C for 10 min, and frozen at approximately -70C until analysis by nuclease protection assay (qNPA) (Roberts et al., 2007). For qNPA analysis, cell lysates were thawed at 50C for approximately 30 min, qNPA probes were added, and samples were incubated at 95C for 10 min to begin the detection process by denaturing the target RNA, dissociating the duplexes and secondary structure hybridization. At the conclusion of the hybridization period, S1 nuclease reagent was added to each sample to digest all nonprotected nucleotides at 50C for 60-90 min. […]
For `CCOP(=S)(OCC)Oc1nc(Cl)n(C(C)C)n1`, the AC50 was 2.52 µM (active). For `CCN(CC)c1nc(C)cc(OP(=S)(OC)OC)n1`, the AC50 was 3.58 µM (active). In the case of `CNC(=O)Oc1cccc2ccccc12`, the outcome was “inactive”. For `Nc1cnn(-c2ccccc2)c(=O)c1Cl`, the outcome was “inactive”. With `COCc1cnc(C2=NC(C)(C(C)C)C(=O)N2)c(C(=O)O)c1` (stereo not given) the outcome was “inactive”. For `CCCCC(O)(Cn1cncn1)c1ccc(Cl)cc1Cl` (stereo not given), the AC50 was 1.89 µM (active). With `Cc1nc(N(C)C)nc(OC(=O)N(C)C)c1C` the outcome was “inactive”. `N#CN=C1SCCN1Cc1ccc(Cl)nc1` was tested, and the AC50 was 20 µM (active). `Clc1cccc(C(Cl)(Cl)Cl)n1` was tested, and the AC50 was 3.02 µM (active). In the case of `COC(=O)NC(=S)Nc1ccccc1NC(=S)NC(=O)OC`, the AC50 was 3.45 µM (active). For `CCCCOCN(C(=O)CCl)c1c(CC)cccc1CC`, the AC50 was 3.57 µM (active). In the case of `COP(=O)(OC)O/C(C)=C/C(=O)N(C)C`, the outcome was “inactive”. In the case of `COc1cc(Cl)c(OC)cc1Cl`, the outcome was “inactive”. `CCCN(CC)CC1COC2(CCC(C(C)(C)C)CC2)O1` (stereo not given) was tested, and the AC50 was 2.82 µM (active). `CCC(C)n1c(=O)[nH]c(C)c(Br)c1=O` (stereo not given) was tested, and the outcome was “inactive”. In the case of `CS(=O)(=O)c1cc(C(F)(F)F)ccc1C(=O)c1cnoc1C1CC1`, the AC50 was 29.1 µM (active). With `COc1cc(OC)nc(NC(=O)NS(=O)(=O)c2ncccc2OCC(F)(F)F)n1` the AC50 was 20 µM (active). `Nc1c(Cl)c(Cl)nc(C(=O)O)c1Cl` was tested, and the outcome was “inactive”. `COC(=O)c1c(C(F)F)nc(C(F)(F)F)c(C2=NCCS2)c1CC(C)C` was tested, and the AC50 was 1.9 µM (active). `Nc1c(Cl)c(F)nc(OCC(=O)O)c1Cl` was tested, and the AC50 was 0.0004 µM (active). `CC(C)NC(=O)N1CC(=O)N(c2cc(Cl)cc(Cl)c2)C1=O` was tested, and the AC50 was 13.5 µM (active). With `Clc1nc(Cl)nc(Nc2ccccc2Cl)n1` the outcome was “inactive”. In the case of `CC(C)(C)C(=O)C(Oc1ccc(Cl)cc1)n1cncn1` (stereo not given), the AC50 was 1.5 µM (active). In the case of `CO/N=C(/C1=NOCCO1)c1ccccc1Oc1ncnc(Oc2ccccc2Cl)c1F`, the outcome was “inactive”. In the case of `COc1ccc(-c2ccccc2)cc1NNC(=O)OC(C)C`, the outcome was “inactive”. With `CC(C)N1C(=O)c2ccccc2NS1(=O)=O` the outcome was “inactive”. For `CCOc1nc(F)cc2nc(S(=O)(=O)Nc3c(Cl)cccc3Cl)nn12`, the AC50 was 3.13 µM (active). `CCNP(=S)(OC)O/C(C)=C/C(=O)OC(C)C` (stereo not given) was tested, and the AC50 was 0.654 µM (active). For `CCCCC(C#N)(Cn1cncn1)c1ccc(Cl)cc1` (stereo not given), the AC50 was 20 µM (active). In the case of `O=C(O)c1c(Cl)ccc2cc(Cl)cnc12`, the outcome was “inactive”. `C=CCOC(=O)C(C)(C)OC(=O)c1cc(-n2c(=O)cc(C(F)(F)F)n(C)c2=O)ccc1Cl` was tested, and the AC50 was 2.79 µM (active). In the case of `CCOP(=O)(OCC)Oc1nc(Cl)c(Cl)cc1Cl`, the outcome was “inactive”. `CN=C=S` was tested, and the outcome was “inactive”. `CC(C)C1(C)N=C(c2ncccc2C(=O)O)NC1=O` (stereo not given) was tested, and the outcome was “inactive”. With `COC(=O)N(C(=O)N1CO[C@@]2(C(=O)OC)Cc3cc(Cl)ccc3C2=N1)c1ccc(OC(F)(F)F)cc1` the AC50 was 5.15 µM (active). `Cc1c(COC(=O)[C@@H]2[C@H](/C=C(\Cl)C(F)(F)F)C2(C)C)cccc1-c1ccccc1` was tested, and the AC50 was 4.01 µM (active). In the case of `CC(C)Nc1nc(Cl)nc(NC(C)C)n1`, the AC50 was 3.54 µM (active). With `CCNC(=O)NC(=O)C(C#N)=NOC` the outcome was “inactive”. With `Cc1cc(C)nc(Nc2ccccc2)n1` the outcome was “inactive”. In the case of `CSC(=O)c1c(C(F)F)nc(C(F)(F)F)c(C(=O)SC)c1CC(C)C`, the AC50 was 0.645 µM (active).

Source: PubChem BioAssay (EPA / NIEHS)
